Screening results: PubChem BioAssay, National Center for Advancing Translational Sciences (NCATS)
Only some compounds are listed: those with a hit (about 2.4% of all), similar ones and a draw of the others.
Nrf2 inh: blocks Nrf2 signaling; A549 ARE-Fluc reporter, luciferase luminescence, 18-24 h; Potency, µM (doses to about 46 µM), most hits filed as inhibitors; actives 2.1% (n = 360,000); further: nearly all actives have a fitted effect of over 60% in size
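In this cell-based qHTS, ARE-driven firefly luciferase in A549 cells reports Nrf2 activity; the luminescent signal after BugLite lysis is the measured value, with a prior CellTiter-Fluor read for cell health.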
PINK1 expr mod: changes PINK1 expression | Potency, µM (series often up to 76.6 µM), hits mostly activators | AID 624263 | actives 0.2% (n = 410,000) | PINK1 immunofluorescence, high-content cytometry, 24 h; active means well fitted activation curve with a large enough effect; inconclusive means small, poorly fitted or top-dose-only effect; cell line not stated here; further: nearly all actives have a fitted effect of over 65% in size
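Compound titrations (5 concentrations, 24 h) on a stable cell line; DMSO and CCCP controls. Endpoint: fixed-cell PINK1 immunofluorescence with mitochondrial, cell and nuclear markers, scanned by microplate cytometer.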
Epigenetic derep: derepresses silenced GFP reporter in murine cells. murine LDR cells, GFP reporter derepression, 30 h. Potency, µM (doses to about 53.9 µM), hits mostly activators. actives 0.2% (n = 280,000); further: nearly all actives have a fitted effect of over 60% in size
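GFP-positive cell count by laser-scanning cytometry (objects 20–120 um) after 30 h, 37 C compound exposure of murine LDR cells; reporter is CMV-GFP integrated at a silenced locus, inducible by HDAC or DNMT inhibitors.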
Nrf2 activator: Nrf2 pathway activation | AREc32 ARE-luciferase reporter (MCF7-derived line), luminescence, 24 h | Potency, µM (top dose mostly 46.1 µM), hits mostly activators | actives 0.31% (n = 410,000); further: nearly all actives have a fitted effect of over 65% in size
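Steps: seed AREc32_Fluc cells (1000/well, 5% FBS OPTI-MEM); incubate overnight at 37 deg C; add 23 nL compound; incubate 24 hr; add Steady-Glo; hold 30 min RT; read luminescence.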
A549 viability: kills or reduces viability of A549 cells in Nrf2 counter-screen | A549 ARE-Fluc cells, CellTiter-Fluor viability, 18-24 h | Potency, µM (doses to about 46 µM), usual class: inhibitors | actives 0.16% (n = 390,000)
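A549 ARE-Fluc cells in 5% FBS OPTI-MEM, 5000 cells/well, rested 2 h then exposed to compounds in concentration-response for 18-24 h at 37 °C. Viability by CellTiter-Fluor fluorescence (Ex 405/Em 525) after 30 min; luciferase luminescence (BugLite, 15 min, RT) read afterwards.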
Each line names hits and unclear results; the compound was inactive in the other large screens. Unless noted, the call rests on the fitted dose curve; in most records, active means well fitted curve in the direction sought with a large enough effect; inconclusive means small, poorly fitted or top-dose-only effect, or another doubt; inactive means no such curve, though single readings can be large; an effect the other way counts as inactive or inconclusive.

CCCN(C(=O)CCc1nc(-c2ccc(C)cc2)no1)c1ccc(OCC)cc1	none
CCOc1ccc(N(CC)S(=O)(=O)N2CCCC(C(=O)NCCc3ccc(OC)cc3)C2)cc1 (stereo unspecified)	Nrf2 inh inconclusive
OC(c1ccc2c(c1)CN(Cc1c[nH]c3ccccc13)CCO2)c1ccccn1 (stereo unspecified)	none (no result: Nrf2 inh, Epigenetic derep, Nrf2 activator, A549 viability)
CCCCOc1ncnc2c1[nH]c1ccc(F)cc12	Nrf2 inh 2.06µM (no result: PINK1 expr mod)
COc1ccc(C(C)=O)cc1CSc1nc(NCc2ccccc2)c2ccccc2n1	A549 viability 23.1µM (no result: Nrf2 inh)
c1ccc(N=NC2=NN(c3ccccc3)CS2)cc1	Nrf2 activator 8.9µM (no result: Nrf2 inh, Epigenetic derep, A549 viability)
CC(=NNc1nc2ccccc2s1)c1ncccn1	Nrf2 inh inconclusive, Nrf2 activator 11µM, A549 viability inconclusive (no result: Epigenetic derep)
CCOc1ccc(C(=O)Nc2cnn(Cc3ccc(Cl)c(Cl)c3)c2)cc1	Nrf2 inh 23µM, A549 viability inconclusive
CC(C)C(NS(C)(=O)=O)c1nnc2n1CCN(Cc1ccc(C#CC(C)(C)O)cc1)CC2 (stereo unspecified)	none (no result: Nrf2 inh, Epigenetic derep, Nrf2 activator, A549 viability)
O=C1/C(=C/c2cccc(Br)c2)SC(=S)N1CCC(=O)N(CCO)c1ccccc1	Nrf2 activator 13µM (no result: Epigenetic derep)
COc1ccc(-c2csc3ncnc(N4CCN(c5ccccc5OC)CC4)c23)cc1	Nrf2 inh 23µM, A549 viability inconclusive (no result: Epigenetic derep)
Cc1ccc([N+](=O)[O-])cc1N(CC(=O)Nc1ccc(S(=O)(=O)Nc2cccc(C(F)(F)F)c2)cc1)S(C)(=O)=O	Nrf2 inh 20.6µM, PINK1 expr mod inconclusive, A549 viability inconclusive
O=C(CSc1ccncc1)NCC1Cc2cccc(-c3cncnc3)c2O1 (stereo unspecified)	none (no result: Nrf2 inh, Epigenetic derep, Nrf2 activator, A549 viability)
Cc1cc(C)nc(NC(=NCCc2c[nH]c3ccccc23)NC(=O)C(C)(C)C)n1	Nrf2 inh 20.6µM, A549 viability inconclusive
CCN(CCC(=O)O)c1ccc(/C=C/c2ccnc3ccccc23)cc1	none (no result: Nrf2 inh, Epigenetic derep, Nrf2 activator, A549 viability)
CCOC(=O)c1sc2nc(CSc3ccccc3)nc(N3CCC(C(N)=O)CC3)c2c1C	Nrf2 inh 21µM
C=CCNC(=O)/C(C#N)=C/c1c(N(Cc2ccccc2)Cc2ccccc2)nc2ccccn2c1=O	Nrf2 inh 26µM, Epigenetic derep inconclusive, A549 viability inconclusive
N#CC(C#N)=C(N)CSc1cccc[n+]1[O-]	Epigenetic derep 8.9µM
COC(=O)c1ccc(NC(=O)c2ccc3nccnc3c2)cc1	none (no result: Epigenetic derep)
Cc1onc(-c2ccc3c(c2)OCO3)c1-c1ccc2[nH]ccc2c1	Nrf2 inh 15µM (no result: Epigenetic derep)
O=C(Cc1csc(-c2ccc(F)cc2)n1)Nc1cccc(S(=O)(=O)NC2=NCCC2)c1	Nrf2 inh inconclusive (no result: Epigenetic derep)
Cc1sc(NC(=O)c2ccc(OCC(C)C)cc2)c(C(N)=O)c1-c1ccc(Cl)cc1Cl	Nrf2 inh 18.4µM
CCOC(=O)c1c(C)[nH]c(C)c1C(=O)Cn1nnc(-c2ccccc2C)n1	Nrf2 inh 13µM
O=C(C1CCCN(S(=O)(=O)c2cccc3nsnc23)C1)N1CCc2ccccc2C1 (stereo unspecified)	Nrf2 inh 14.6µM
CCOC(=O)c1sc2nc(C)nc(NCc3cccnc3)c2c1C	none
CCCCN(CCCNC(=O)c1cc(Nc2cccc(SC)c2)nc2ccccc12)Cc1ccccc1	Nrf2 inh inconclusive, Epigenetic derep 35µM, A549 viability inconclusive
CC(=O)c1cccc(NC(=O)CSc2ccc(-c3sc(C)nc3C)nn2)c1	none (no result: Epigenetic derep)
O=C(N/N=C/C=C/c1ccco1)c1cccc([N+](=O)[O-])c1	Nrf2 activator 2.2µM
Cc1ccccc1N=Nc1ccc(O)c2ncccc12	none
CCCN(CCC)S(=O)(=O)c1ccc(C(=O)OCCN2C(=O)c3cccc4c(N5CCOCC5)ccc(c34)C2=O)cc1	Epigenetic derep 25.1µM, A549 viability inconclusive
Cc1cccc(C(=O)NC2CCN(C#N)CC2)c1	none (no result: PINK1 expr mod, Epigenetic derep, Nrf2 activator)
COc1ccc(Cn2c(=O)[nH]c3cc(C(=O)NCc4ccc5c(c4)OCO5)ccc3c2=O)cc1	Nrf2 inh inconclusive (no result: Epigenetic derep)
Cc1cccc(C)c1OCc1cc(C(=O)N(Cc2c(C)nn(C)c2C)C2CC2)no1	Nrf2 inh 23µM (no result: Epigenetic derep)
Cc1ccc2nc(/C(C#N)=C\c3cc(O)ccc3[N+](=O)[O-])[nH]c2c1	none
Cc1ccccc1NC(=O)Cn1c(=O)n(CCC(=O)N2CCc3ccccc3C2)c(=O)c2ccccc21	none
O=C(/C=C/c1ccc(F)cc1)Nc1ccc(S(=O)(=O)N2CCOCC2)cc1	Nrf2 inh inconclusive (no result: Epigenetic derep)
CC(NC(=O)COC(=O)/C=C/c1ccco1)c1ccccc1 (stereo unspecified)	Nrf2 activator 12.6µM
COC(=O)c1c(-c2cccs2)csc1NC(=O)CN1CCOCC1	Nrf2 inh 6.5µM
Cc1ccc(NC2=C/C(=N\S(=O)(=O)c3cccs3)c3ccccc3C2=O)c(C)c1	Nrf2 inh inconclusive, A549 viability 18µM
O=C(OCc1nnc(-c2ccccc2)o1)c1ccc(Br)o1	none (no result: Epigenetic derep)
Cc1ccc(NC(=O)Cn2ncc(Cl)c(Cl)c2=O)cc1S(=O)(=O)N1CCCCC1	Nrf2 activator inconclusive (no result: Epigenetic derep)
COc1ccc(S[C@@H](CCN2CC[C@H](NC(=O)OCc3ccccc3)CCC2=O)c2ccccc2)cc1	Nrf2 inh 18µM (no result: Epigenetic derep)
COc1ccc(C(=O)Nc2ccc(S(=O)(=O)N3CCOCC3)cc2)cc1	none (no result: Epigenetic derep)
CN(C)S(=O)(=O)N1CCC(Oc2ccc(C(=O)NC3Cc4ccccc4C3)cc2)CC1	Nrf2 inh inconclusive (no result: Epigenetic derep)
CCOC(=O)c1cc(S(=O)(=O)Nc2ccc(Br)c(C)c2)[nH]n1	none (no result: Nrf2 inh)
CN(C)c1ccc(/C=C/c2ccnc3ccccc23)cc1Br	none (no result: Nrf2 inh, Epigenetic derep, Nrf2 activator, A549 viability)
CCOc1ccc(N(CC)S(=O)(=O)N2CCCC(C(=O)Nc3ccc(OC)c(OC)c3)C2)cc1 (stereo unspecified)	Nrf2 inh 20.6µM
C=CCSc1nccc(-c2cc(Cl)sc2Cl)n1	Nrf2 activator 10µM
